# Screen size: about 39,000 compounds; about 3,300 (8.5%) were called active. The list comes from a sample in which actives are over-represented; it also holds similar structures and randomly drawn compounds.
# Tested on: HepG2
# Experiment: cytotoxicity call (relative viability < 0.9)
# Details: 10 µM
row,Structure (SMILES),cytotoxicity call
1,C[C@@H]1CN([C@@H](C)CO)S(=O)(=O)c2ccc(Br)cc2O[C@@H]1CN(C)CC1CCOCC1,inactive
2,C[C@H]1CN([C@@H](C)CO)C(=O)Cc2cc(NC(=O)Nc3ccc(F)cc3)ccc2O[C@@H]1CN(C)CC1CCCCC1,active
3,C[C@H]1CCCCO[C@H](CN(C)C(=O)NC2CCCCC2)[C@@H](C)CN([C@@H](C)CO)C(=O)c2cc(NC(=O)Nc3ccc(F)cc3)ccc2O1,inactive
4,C[C@H](CO)N1C[C@H](C)[C@H](CN(C)C(=O)Nc2ccc(C(F)(F)F)cc2)Oc2ccc(NC(=O)C3CCCCC3)cc2C1=O,inactive
5,C=CCOC(=O)[C@@H]1[C@H]2C(=O)O[C@H](c3ccccc3)[C@H](c3ccccc3)N2[C@H](c2ccc(OCCOC(=O)[C@@H]3C[C@@H]4C(=O)N[C@@H](CC(C)C)C(=O)N4[C@@H]3c3ccc(O)cc3)cc2)[C@@]12C(=O)Nc1ccc(I)cc12,inactive
6,CNC[C@@H]1OCCCC[C@H](C)Oc2ccc(NC(=O)c3ccncc3)cc2C(=O)N([C@@H](C)CO)C[C@@H]1C,inactive
7,Cc1noc(C)c1S(=O)(=O)N(C)C[C@H]1Oc2ccc(NC(=O)Cc3cn(C)c4ccccc34)cc2CC(=O)N([C@H](C)CO)C[C@@H]1C,inactive
8,COc1ccc(COC[C@]23NC(=O)N[C@H](c4ccccc4O2)[C@H]3COC(=O)NCCCCCC(=O)NO)cc1,inactive
9,C[C@H](CO)N1C[C@H](C)[C@H](CN(C)Cc2ccc(C(F)(F)F)cc2)Oc2c(NC(=O)NC3CCCCC3)cccc2C1=O,inactive
10,C[C@@H]1CN([C@@H](C)CO)C(=O)c2cc(NC(=O)CCCN(C)C)ccc2O[C@@H]1CN(C)S(=O)(=O)c1ccc(F)cc1,inactive
11,COCC(=O)N1C[C@H](C)[C@@H](OC)CN(C)C(=O)c2ccc(NC(=O)Nc3ccccc3)cc2OC[C@H]1C,inactive
12,Cc1cc(F)ccc1S(=O)(=O)N1[C@@H]2CC[C@@H](C2)[C@H]1c1nc2cccc(OCc3ccc(F)cc3)c2[nH]1,inactive
13,Cc1noc(C)c1NC(=O)Nc1ccc2c(c1)C(=O)N([C@H](C)CO)C[C@H](C)[C@@H](CN(C)S(=O)(=O)c1ccc(Cl)cc1)OCCCC[C@H](C)O2,inactive
14,C[C@H](CO)N1C[C@H](C)[C@@H](CN(C)S(=O)(=O)c2cccs2)OCCCC[C@H](C)Oc2ccc(NC(=O)Cc3ccccc3)cc2C1=O,inactive
15,Cc1ccc(NC(=N)N=C(N)N)c(C)c1,inactive
16,C[C@H]1CN([C@@H](C)CO)C(=O)Cc2cc(NC(=O)Cc3cn(C)c4ccccc34)ccc2O[C@H]1CN(C)Cc1ccc(Cl)c(Cl)c1,inactive
17,Cn1ccnc1CN1CC[C@]2(COCCN(S(C)(=O)=O)C2)C1,inactive
18,Cc1ccc(S(=O)(=O)N(C)C[C@@H]2Oc3cc(C#Cc4ccccc4)ccc3S(=O)(=O)N([C@H](C)CO)C[C@H]2C)cc1,inactive
19,Cc1cc(=O)oc2cc(O[C@H]3O[C@@H](CO)[C@@H](O)[C@@H](O)[C@@H]3O)ccc12,inactive
20,C[C@@H]1CN([C@H](C)CO)C(=O)c2cc(NC(=O)Nc3ccc(F)cc3)ccc2O[C@@H](C)CCCCO[C@H]1CN(C)C(=O)NC1CCCCC1,inactive

row,Structure (SMILES),cytotoxicity call
1,C=CCN1C(=O)[C@@]2(O[C@@H](CCO)[C@H]([Si](C)(C)c3ccc(OC)cc3)[C@H]2C)c2cc(N3C(=O)c4cccc5cccc3c45)ccc21,active
2,CCc1nc2ccc(C(=O)N3CCN(S(=O)(=O)CC)CC3)cn2c1N(CC)C(=O)CCC1CCCC1,inactive
3,C[C@H]1CN([C@@H](C)CO)C(=O)c2cc(NC(=O)C3CCCCC3)ccc2O[C@@H]1CN(C)Cc1ccc(Oc2ccccc2)cc1,inactive
4,C[C@@H]1CN([C@H](C)CO)C(=O)c2cccc(NC(=O)C3CCOCC3)c2O[C@H]1CN(C)S(=O)(=O)c1cccs1,inactive
5,C[C@@H]1CCCCO[C@H](CN(C)C(=O)Nc2cccc3ccccc23)[C@H](C)CN([C@H](C)CO)C(=O)c2cc(NS(=O)(=O)c3cccs3)ccc2O1,active
6,C[C@H](CO)N1C[C@H](C)[C@@H](CN(C)Cc2ccc(C(=O)O)cc2)Oc2c(NC(=O)c3cnccn3)cccc2C1=O,inactive
7,C[C@@H]1CCCCO[C@H](CN(C)Cc2ccc(C(=O)O)cc2)[C@@H](C)CN([C@H](C)CO)C(=O)c2cc(NC(=O)Nc3ccccc3)ccc2O1,inactive
8,O=c1c2ccccc2oc2ccc(O)cc12,inactive
9,COc1ccc(CN(C)C[C@H]2Oc3c(NC(=O)Nc4ccc(C(F)(F)F)cc4)cccc3C(=O)N([C@@H](C)CO)C[C@@H]2C)cc1,inactive
10,O=C(C[C@H]1CC[C@H]2[C@@H](COC[C@H](O)CN2C(=O)Nc2ccc(Cl)cc2)O1)NCCc1ccncc1,inactive
11,C[C@H]1CN([C@@H](C)CO)C(=O)c2c(c3ccccc3n2C)-c2ccccc2CO[C@@H]1CN(C)Cc1ccc(Cl)c(Cl)c1,inactive
12,CC(C)CNC(=O)C(=O)NCc1ccccn1,inactive
13,C[C@@H](N)c1nc2c(s1)CCCC2,inactive
14,Cc1ccc(S(=O)(=O)N(C)C[C@H]2OCCCC[C@H](C)Oc3ccc(NC(=O)Nc4ccc(F)cc4)cc3C(=O)N([C@@H](C)CO)C[C@H]2C)cc1,inactive
15,COc1ccc(S(=O)(=O)N[C@@H]2CC[C@@H](CC(=O)N3CCC(Cc4ccccc4)CC3)O[C@@H]2CO)cc1,inactive
16,C[C@H](CO)N1C[C@H](C)[C@@H](CN(C)Cc2ccncc2)Oc2ccc(NC(=O)Nc3ccc(C(F)(F)F)cc3)cc2CC1=O,active
17,COc1ccc(NC(=O)Nc2ccc3c(c2)C(=O)N([C@@H](C)CO)C[C@@H](C)[C@@H](CN(C)S(=O)(=O)c2ccc(Cl)cc2)OCCCC[C@@H](C)O3)cc1,inactive
18,C[C@@H]1CCCCO[C@@H](CN(C)CC2CCCCC2)[C@@H](C)CN([C@H](C)CO)C(=O)c2cc(NS(=O)(=O)c3ccc(F)cc3)ccc2O1,active
19,CS(=O)(=O)N1C[C@@H](O)COC[C@@H]2O[C@H](CC(=O)NCc3ccccc3)CC[C@H]21,inactive
20,NCCc1[nH]cnc1-c1cccs1,inactive

# Source: the antibiotic and cytotoxicity screens of Wong et al. (2023)
